Data on 40 molecules can be found in PubChem BioAssay (EPA / NIEHS).

Calls of active or inactive are those of the source. How the source made its calls: active means hit-call score of the fitted dose curve at least 0.9, where 1 is the maximum; inactive means score below 0.9.

The nature of this experiment: ATG_DR4_LXR_CIS: Attagene CIS-FACTORIAL HepG2 Assay for human Liver X Receptor (LXR), DR4 submotif (AID 2282929). The conditions noted are these: HepG2 Attagene DR4 cis-reporter, mRNA transcription; actives raise or lower the signal. Here is the method:
ATG_CIS is a cell-based, multiplexed-readout assay that uses HepG2, a human liver cell line, with measurements taken at 24 hours after chemical dosing in a 24-well plate.ATG_DR4_LXR_CIS is one of 52 assay component(s) measured or calculated from the ATG_CIS assay. It is designed to make measurements of mRNA induction, a form of inducible reporter, as detected with fluorescence intensity signals by Reverse transcription polymerase chain reaction (RT-PCR) and Capillary electrophoresis technology.Data from the assay component ATG_DR4_LXR_CIS was analyzed into 1 assay endpoint. This assay endpoint, ATG_DR4_LXR_CIS, was analyzed with bidirectional fitting relative to DMSO as the negative control and baseline of activity. Using a type of inducible reporter, measures of mRNA for gain or loss-of-signal activity can be used to understand the reporter gene at the transcription factor-level as they relate to the gene NR1H2 and NR1H3. Furthermore, this assay endpoint can be referred to as a primary readout, because this assay has produced multiple assay endpoints where this one serves a reporter gene function. To generalize the intended target to other relatable targets, this assay endpoint is annotated to the nuclear receptor intended target family, where the subfamily is non-steroidal.
Human liver HepG2 cells are transiently transfected with multiple reporter transcription units (MRTUs) in 6-well plates using FuGene 6 reagent (Roche; 3 ml FuGene/1 mg DNA). The MRTU constructs are regulated by a cis-regulating element (promoter). […] A major difference between the CIS and TRANS system is that in CIS activities of endogenous TFs are measured, whereas the TRANS assay evaluates changes in activities of exogenous, chimeric NR-Gal4 proteins. […] At the end of 24 hour incubation, total RNA was isolated using TriZol reagent (Invitrogen). The isolated RNA is then reverse-transcribed using oligo(dT) primer and Mo-MLV reverse transcriptase (Invitrogen) with DNAse I (Ambion) treatment for 30 min. The one-tenth of the produced cDNA was amplified by PCR using Taq DNA polymerase (Invitrogen) and two reporter sequence-specific primers. The PCR products were fluorescently labeled by primer extension with 6-arboxyfluorescein (6-FAM) 5'-labeled reporter sequence-specific primer (2 min at 95 C, 20 s at 68 C and 10 min at 72 C) and these products were digested with 5U of HpaI (New England Biolabs) for 2h at 37 C. The fragments were purified using Qiaquick PCR columns (Qiagen), analyzed on an ABI 3130xL genetic analyzer (Applied Biosystems) with peak positions identified by using a set of X-rhodamine (ROX)-labeled MapMarker1000 molecular weight standards (BioVentures). The raw capillary electrophoresis data was processed using Attagraph software (Attagene).
Take `CCCCCCCCCCc1ccccc1`: the molecule was classed as inactive.

Consider `CCN(CC)c1ccc(C(=O)c2ccccc2C(=O)O)c(O)c1`, for which the outcome was inactive.

On to `CCCCCCOC(=O)C(C)CC` (stereo not given), for which the molecule was classed as inactive.

For the molecule `CCCCCCCCCCCCCCCCCC#N`, the molecule was called inactive.

In the case of `O=C(c1ccccc1)c1ccc(O)c(O)c1O`, the result was inactive.

Regarding `c1cc(N(CC2CO2)CC2CO2)ccc1OCC1CO1` (stereo not given), the AC50 (as a rule, the concentration at which the activity in the assay is half-maximal) is 6.98 µM (active).

With `CCCOC(=O)CCCCC(=O)OCCC`, the outcome was inactive.

Take `C[Si](C)O[Si](C)(C)O[Si](C)(C)O[Si](C)C`: the result was inactive.

On to `CCCCC(CC)COCC1CO1` (stereo not given), for which the result was inactive.

Regarding `NCCCN1CCN(CCCN)CC1`, the molecule was called inactive.

For the molecule `O=C1CCC(=O)N1Cl`, the molecule was classed as inactive.

Take `N#CCc1ccc(Cl)cc1Cl`: the molecule was classed as inactive.

For the molecule `CCCCC(CC)COC(=O)c1ccccc1O` (stereo not given), the outcome was inactive.

On to `C[C@]12C=CC(=O)C=C1CC[C@@H]1[C@@H]2[C@@H](O)C[C@@]2(C)[C@H]1CC[C@]2(O)C(=O)CO`, for which the call was inactive.

Regarding `O=[N+]([O-])c1ccc(CO)cc1`, the molecule was called inactive.

`Cc1c(C)c([N+](=O)[O-])c(C(C)(C)C)c([N+](=O)[O-])c1C`: the result was inactive.

Turning to `COCCCOCCCOC`, the molecule was called inactive.

For the molecule `CC(=O)Oc1ccc(C)cc1`, the molecule was called inactive.

As to `N#[N+]c1ccc2c(S(=O)(=O)[O-])cccc2c1O`, the outcome was inactive.

With `CCCCCC/C=C\CCCCCCCC(=O)O`, the AC50 was 27.3 µM (active).

Regarding `O=C(c1ccccc1)C1CCC1`, the call was inactive.

For `CC=C1CC2C=CC1C2` (stereo not given), the half-maximal activity concentration (AC50) was 26.5 µM (active).

For `COC(=O)c1ccccc1OC`, the call was inactive.

For `O=C(O)c1cc(Cl)cc([N+](=O)[O-])c1Cl`, the result was inactive.

As to `CCc1nccnc1C`, the outcome was inactive.

On to `Nc1cccc(C(F)(F)F)c1`, for which the call was inactive.

Turning to `C1CN(SSN2CCOCC2)CCO1`, the call was inactive.

Take `CCCCNc1ccc(NCCCC)c2c1C(=O)c1ccccc1C2=O`: the result was inactive.

In the case of `O=c1cc(-c2ccccc2)oc2ccccc12`, the outcome was inactive.

For the molecule `CCc1ccc2c(c1)C(=O)c1ccccc1C2=O`, the call was inactive.

Turning to `O=c1n(CCO)c(=O)n(CCO)c(=O)n1CCO`, the call was inactive.

Consider `NC(=O)OCC(COC(N)=O)c1ccccc1`, for which the call was inactive.

As to `COC=O`, the call was inactive.

As for `C=C(C)C(=O)OCCOc1ccccc1`, the call was inactive.

With `O=C(Nc1cccc(C(F)(F)F)c1)c1cc(Br)cc(Br)c1O`, the AC50 was 38.3 µM (active).

Take `c1ccc(-c2ccccn2)nc1`: the molecule was classed as inactive.

As for `CC(C)(C)c1ccc(N)cc1`, the molecule was classed as inactive.

Turning to `CC(C)=CCC/C(C)=C\C#N`, the result was inactive.

As for `CC(C)CCCC(C)CC=O` (stereo not given), the molecule was classed as inactive.

As for `CCCCC/C=C\C/C=C\CCCCCCCC(=O)OC`, the molecule was called inactive.
